Reference: PubChem BioAssay (EPA / NIEHS)
Inconclusive results are not listed. Some compounds were tested as several samples or in several runs, with calls that do not always agree. Calls of active or inactive are those of the source. How the source made its calls, unless noted: active means hit-call score of the fitted dose curve at least 0.9, where 1 is the maximum; inactive means score below 0.9.

Key:
[1] = biological target: human RAR-related Orphan Receptor gamma (RORg), RORC (gene 6097) (UniProt P51449); experiment: ATG_RORg_TRANS: Attagene TRANS-FACTORIAL HepG2 Assay for human RAR-related Orphan Receptor gamma (RORg) (AID 2283011; active means hit-call score of the fitted dose curve at least 0.9, where 1 is the maximum;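 on AC50: potency for induction of reporter transcripts above DMSO so activators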)
How it was run: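 HepG2 cells transiently transfected with GAL4-UAS reporter units and chimeric RORg-Gal4 construct; after 24 h chemical exposure, reporter mRNA measured by RT-PCR with fluorescent capillary electrophoresis, gain of signal fitted against DMSO.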

[2] = biological target: Retinoic acid receptor RXR-alpha (Homo sapiens) (UniProt P19793); experiment: ATG_RXRa_TRANS: Attagene TRANS-FACTORIAL HepG2 Assay for human Retinoid X Receptor alpha (RXRa) (AID 2283012; active means hit-call score of the fitted dose curve at least 0.9, where 1 is the maximum)
How it was run: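 TRANS format reporting activity of exogenous RXRa-Gal4 chimera in transiently transfected HepG2, 24 h exposure. Reporter transcripts quantified by RT-PCR with capillary electrophoresis, with gain of signal scored relative to DMSO.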

[3] = biological target: human Retinoid X Receptor beta (RXRb), RXRB (gene 6257) (UniProt P28702); experiment: ATG_RXRb_TRANS: Attagene TRANS-FACTORIAL HepG2 Assay for human Retinoid X Receptor beta (RXRb) (AID 2283013; active means hit-call score of the fitted dose curve at least 0.9, where 1 is the maximum)
How it was run: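 Readout is reporter transcript induction after 24 h dosing. It is measured by RT-PCR of total RNA followed by fluorescent capillary electrophoresis. HepG2 liver cells carry transfected multiple reporter units driven by an exogenous RXRb-Gal4 fusion; activity is relative to DMSO.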

[4] = biological target: human Thyroid Receptor alpha (THRa1), THRA (gene 7067) (UniProt P10827); experiment: ATG_THRa1_TRANS: Attagene TRANS-FACTORIAL HepG2 Assay for human Thyroid Receptor alpha (THRa1) (AID 2283014; active means hit-call score of the fitted dose curve at least 0.9, where 1 is the maximum)
How it was run: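 HepG2 cells transiently transfected with chimeric NR-Gal4 and GAL4-UAS reporter units, dosed 24 h. Reporter mRNA quantified by RT-PCR, fluorescent labeling, HpaI digestion and capillary electrophoresis; gain-of-signal fit versus DMSO.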

[5] = biological target: human Vitamin D Receptor (VDR), VDR (gene 7421) (UniProt P11473); experiment: ATG_VDR_TRANS: Attagene TRANS-FACTORIAL HepG2 Assay for human Vitamin D Receptor (VDR) (AID 2283022; active means hit-call score of the fitted dose curve at least 0.9, where 1 is the maximum)
How it was run: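 HepG2 cells were transiently transfected with GAL4-UAS reporter units and a chimeric VDR-Gal4 construct, then dosed for 24 hours. Reporter mRNA was quantified by RT-PCR, fluorescent labeling, HpaI digestion and capillary electrophoresis; gain of signal analysed vs DMSO.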

[6] = read-out: E-selectin (Homo sapiens) (UniProt P16581); experiment: BSK_3C_Eselectin: BioMAP Diversity Plus: 3C Assay for Eselectin Biomarker Activity (AID 2283015); conditions: primary human endothelial cells (HUVEC); actives raise or lower the signal
How it was run: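 Primary human umbilical vein endothelial cells (3C system), read 24 h after compound addition; E-selectin measured by ELISA. Bidirectional curve fitting against DMSO baseline; cytotoxicity by parallel SRB total-protein staining.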

[7] = read-out: Interleukin-1 alpha (IL1a), IL1A (gene 3552); experiment: BSK_BE3C_IL1a: BioMAP Diversity Plus: BE3C Assay for Interleukin-1 alpha (IL1a) Biomarker Activity (AID 2283016); conditions: primary human bronchial epithelial cells; actives raise or lower the signal
How it was run: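 IL-1a measured by ELISA after 24 h treatment of human primary bronchial epithelial cells, with gain or loss of signal fitted versus DMSO. Parallel cultures stained with SRB gauge overt cytotoxicity.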

[8] = read-out: Monocyte Chemoattractant Protein-1 (MCP1), CCL2 (gene 6347); experiment: BSK_3C_MCP1: BioMAP Diversity Plus: 3C Assay for Monocyte Chemoattractant Protein-1 (MCP1) Biomarker Activity (AID 2283017); conditions: primary human endothelial cells (HUVEC); actives raise or lower the signal
How it was run: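 Human umbilical vein endothelial cells (3C system) exposed to chemicals for 24 h; MCP-1 quantified by ELISA against the DMSO baseline with bidirectional fitting, and parallel SRB staining used to assess cytotoxicity.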

[9] = read-out: Monocyte Chemoattractant Protein-1 (MCP1), CCL2 (gene 6347); experiment: BSK_4H_MCP1: BioMAP Diversity Plus: 4H Assay for Monocyte Chemoattractant Protein-1 (MCP1) Biomarker Activity (AID 2283018); conditions: primary human endothelial cells (HUVEC); actives raise or lower the signal
How it was run: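 ELISA of MCP-1 (CCL2) 24 h after chemical dosing of HUVEC in the BioMAP 4H system. Gain or loss versus DMSO fitted; parallel SRB staining (560 nm) tracked overt cytotoxicity.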

[10] = read-out: Human Leukocyte Antigen - DR isotype (HLADR), HLA-DRA (gene 3122); experiment: BSK_3C_HLADR: BioMAP Diversity Plus: 3C Assay for Human Leukocyte Antigen - DR isotype (HLADR) Biomarker Activity (AID 2283019); conditions: primary human endothelial cells (HUVEC); actives raise or lower the signal
How it was run: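 HUVEC monoculture, HLA-DR measured by ELISA 24 h after chemical dosing. Fitted bidirectionally against DMSO baseline; parallel SRB staining assessed cytotoxicity, with 3C proliferation read by SRB at 48 h.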

[11] = read-out: Interleukin-8 (IL8), CXCL8 (gene 3576); experiment: BSK_3C_IL8: BioMAP Diversity Plus: 3C Assay for Interleukin-8 (IL8) Biomarker Activity (AID 2283020); conditions: primary human endothelial cells (HUVEC); actives raise or lower the signal
How it was run: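 IL-8 was measured by ELISA in HUVEC cultures 24 h after chemical dosing, with gain or loss of signal fitted relative to DMSO. Parallel SRB total-protein staining tracked overt cytotoxicity.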

[12] = read-out: Monokine induced gamma interferon (MIG), CXCL9 (gene 4283); experiment: BSK_3C_MIG: BioMAP Diversity Plus: 3C Assay for Monokine induced gamma interferon (MIG) Biomarker Activity (AID 2283021); conditions: primary human endothelial cells (HUVEC); actives raise or lower the signal;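 on AC50: MIG protein level measured by immunoassay in the treated endothelial cultures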
How it was run: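 ELISA measurement of MIG in human umbilical vein endothelial cells 24 h after treatment. Cytotoxicity tracked by SRB staining in parallel cultures; gain or loss of signal fitted relative to DMSO.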

[13] = BSK_3C_SRB: Viability Assessment in the BioMAP Diversity Plus: 3C Assay (AID 2283023); conditions: primary human endothelial cells (HUVEC);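 further: fitted both ways against DMSO so a hit may be signal rise or drop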
How it was run: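 Human umbilical vein endothelial cells in the 3C system, treated 24 h. Total protein measured by 0.1% sulforhodamine B staining after 10% TCA fixation, read at 560 nm; bidirectional fit versus DMSO.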

[14] = read-out: Matrix Metallopeptidase 1 (MMP1), MMP1 (gene 4312); experiment: BSK_BE3C_MMP1: BioMAP Diversity Plus: BE3C Assay for Matrix Metallopeptidase 1 (MMP1) Biomarker Activity (AID 2283024); conditions: primary human bronchial epithelial cells; actives raise or lower the signal
How it was run: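 ELISA measurement of MMP-1 after 24 h compound exposure of primary human bronchial epithelial cells. Changes in either direction fitted relative to DMSO; parallel SRB staining checked overt cytotoxicity.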

[15] = BSK_3C_Vis: BioMAP Diversity Plus: 3C Assay for Morphology Visualization (AID 2283025); conditions: primary human endothelial cells (HUVEC);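 further: fitted both ways so gain or loss versus DMSO counts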;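 on AC50: light microscopy image of cell morphology used as background control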
How it was run: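 Light-microscopy visualization of HUVEC cultures at 24 h post-treatment, with DMSO as baseline for bidirectional fitting.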

[16] = read-out: Pselectin, SELP (gene 6403); experiment: BSK_4H_Pselectin: BioMAP Diversity Plus: 4H Assay for Pselectin Biomarker Activity (AID 2283026); conditions: primary human endothelial cells (HUVEC); actives raise or lower the signal
How it was run: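 ELISA of surface P-selectin on HUVEC, 24 h after dosing, with parallel SRB staining (0.1% after 10% TCA fixation, 560 nm) for overt cytotoxicity. Activity fitted in both directions relative to DMSO.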

[17] = BSK_4H_SRB: Viability Assessment in the BioMAP Diversity Plus: 4H Assay (AID 2283027); conditions: primary human endothelial cells (HUVEC);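 further: cells exposed to compound for 24 h before staining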;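 on AC50: curves fitted both ways versus DMSO so AC50 may be loss or gain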
How it was run: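 HUVEC, 24 h post-dose; 10% TCA fix, 0.1% SRB stain, A560 nm. Total protein = overt cytotoxicity, parallel to biomarker read. Bidirectional fit vs DMSO baseline.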

[18] = read-out: Urokinase-type plasminogen activator receptor (uPAR), PLAUR (gene 5329); experiment: BSK_4H_uPAR: BioMAP Diversity Plus: 4H Assay for Urokinase-type plasminogen activator receptor (uPAR) Biomarker Activity (AID 2283030); conditions: primary human endothelial cells (HUVEC); actives raise or lower the signal
How it was run: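 Human umbilical vein endothelial cells in the 4H system, 24 h after chemical dosing. Cell-surface uPAR measured by ELISA, fitted in both directions versus DMSO; cytotoxicity checked by SRB total protein in parallel cultures.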

[19] = read-out: Vascular endothelial growth factor receptor 2 (Homo sapiens) (UniProt P35968); experiment: BSK_4H_VEGFRII: BioMAP Diversity Plus: 4H Assay for Vascular endothelial growth factor receptor 2 (VEGFR2) Biomarker Activity (AID 2283031); conditions: primary human endothelial cells (HUVEC); actives raise or lower the signal;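 on AC50: cell-surface VEGFR2 protein level quantified by ELISA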
How it was run: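 Primary human umbilical vein endothelial cells (4H system), 24 h exposure; cell-surface VEGFR2 measured by ELISA. Bidirectional fitting versus DMSO; cytotoxicity checked in parallel by SRB total-protein staining.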

[20] = read-out: Human Leukocyte Antigen - DR isotype (HLADR), HLA-DRA (gene 3122); experiment: BSK_BE3C_HLADR: BioMAP Diversity Plus: BE3C Assay for Human Leukocyte Antigen - DR isotype (HLADR) Biomarker Activity (AID 2283032); conditions: primary human bronchial epithelial cells; actives raise or lower the signal
How it was run: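 Cell-surface HLA-DR ELISA readout at 24 h after dosing in the BE3C primary human lung bronchial epithelial system; gain or loss of signal against DMSO, with parallel sulforhodamine B staining of total protein for overt cytotoxicity.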

Measured: AC50

human Thyroid Receptor alpha (THRa1), THRA (gene 7067), sequence (P10827 whole entry, looked up, the tested form may be a part): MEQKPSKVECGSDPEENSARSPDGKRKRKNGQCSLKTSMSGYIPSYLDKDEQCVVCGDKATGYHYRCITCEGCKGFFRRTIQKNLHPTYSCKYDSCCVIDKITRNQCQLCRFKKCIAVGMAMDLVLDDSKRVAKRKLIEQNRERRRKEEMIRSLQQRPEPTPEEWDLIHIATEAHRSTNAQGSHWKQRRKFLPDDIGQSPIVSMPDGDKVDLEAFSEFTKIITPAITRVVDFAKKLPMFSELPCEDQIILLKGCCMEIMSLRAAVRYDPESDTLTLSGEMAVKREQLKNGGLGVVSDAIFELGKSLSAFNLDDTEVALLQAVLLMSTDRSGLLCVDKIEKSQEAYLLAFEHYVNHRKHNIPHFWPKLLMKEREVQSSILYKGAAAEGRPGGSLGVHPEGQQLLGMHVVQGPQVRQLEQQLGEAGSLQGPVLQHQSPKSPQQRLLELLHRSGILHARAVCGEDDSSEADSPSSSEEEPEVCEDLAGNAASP
human Vitamin D Receptor (VDR), VDR (gene 7421), sequence (P11473 whole entry, looked up, the tested form may be a part): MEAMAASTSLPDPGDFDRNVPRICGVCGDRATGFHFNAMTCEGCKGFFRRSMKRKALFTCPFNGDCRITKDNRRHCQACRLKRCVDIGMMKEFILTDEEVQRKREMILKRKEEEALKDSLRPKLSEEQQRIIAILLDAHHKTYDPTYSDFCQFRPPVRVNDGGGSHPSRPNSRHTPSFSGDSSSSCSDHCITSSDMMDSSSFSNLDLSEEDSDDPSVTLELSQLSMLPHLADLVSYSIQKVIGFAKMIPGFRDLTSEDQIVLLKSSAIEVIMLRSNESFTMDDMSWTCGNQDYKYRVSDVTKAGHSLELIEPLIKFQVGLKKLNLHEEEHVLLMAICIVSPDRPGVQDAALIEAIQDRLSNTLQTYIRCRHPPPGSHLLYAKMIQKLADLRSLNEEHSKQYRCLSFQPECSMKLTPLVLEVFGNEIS
human Retinoid X Receptor beta (RXRb), RXRB (gene 6257), sequence (P28702 whole entry, looked up, the tested form may be a part): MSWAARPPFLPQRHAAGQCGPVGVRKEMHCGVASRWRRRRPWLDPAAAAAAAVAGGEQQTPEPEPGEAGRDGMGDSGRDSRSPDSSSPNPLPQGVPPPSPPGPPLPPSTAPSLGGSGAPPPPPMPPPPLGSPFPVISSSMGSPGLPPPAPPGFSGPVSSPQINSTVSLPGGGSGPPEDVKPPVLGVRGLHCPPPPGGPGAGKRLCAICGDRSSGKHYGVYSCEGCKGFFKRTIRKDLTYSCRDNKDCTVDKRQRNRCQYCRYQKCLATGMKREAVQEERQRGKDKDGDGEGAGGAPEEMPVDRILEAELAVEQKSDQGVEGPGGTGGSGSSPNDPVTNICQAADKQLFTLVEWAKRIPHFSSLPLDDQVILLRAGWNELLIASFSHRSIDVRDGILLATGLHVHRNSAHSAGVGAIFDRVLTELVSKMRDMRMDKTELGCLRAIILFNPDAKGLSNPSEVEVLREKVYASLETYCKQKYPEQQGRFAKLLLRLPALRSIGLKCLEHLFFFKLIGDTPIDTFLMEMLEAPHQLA
human RAR-related Orphan Receptor gamma (RORg), RORC (gene 6097), sequence (P51449 whole entry, looked up, the tested form may be a part): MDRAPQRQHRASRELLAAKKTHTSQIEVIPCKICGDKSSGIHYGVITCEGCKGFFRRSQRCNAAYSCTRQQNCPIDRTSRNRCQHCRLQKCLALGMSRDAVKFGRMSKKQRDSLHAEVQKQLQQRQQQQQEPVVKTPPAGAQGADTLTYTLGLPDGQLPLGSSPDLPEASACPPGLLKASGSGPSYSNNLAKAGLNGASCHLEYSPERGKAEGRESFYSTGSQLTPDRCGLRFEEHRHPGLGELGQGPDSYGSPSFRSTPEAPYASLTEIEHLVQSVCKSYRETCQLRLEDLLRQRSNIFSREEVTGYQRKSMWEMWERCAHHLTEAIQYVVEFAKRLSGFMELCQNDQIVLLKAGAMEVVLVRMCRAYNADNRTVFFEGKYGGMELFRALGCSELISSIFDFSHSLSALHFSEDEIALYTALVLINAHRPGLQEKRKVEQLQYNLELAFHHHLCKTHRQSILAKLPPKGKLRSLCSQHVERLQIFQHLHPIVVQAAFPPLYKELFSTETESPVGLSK
E-selectin (Homo sapiens), sequence (P16581 whole entry, looked up): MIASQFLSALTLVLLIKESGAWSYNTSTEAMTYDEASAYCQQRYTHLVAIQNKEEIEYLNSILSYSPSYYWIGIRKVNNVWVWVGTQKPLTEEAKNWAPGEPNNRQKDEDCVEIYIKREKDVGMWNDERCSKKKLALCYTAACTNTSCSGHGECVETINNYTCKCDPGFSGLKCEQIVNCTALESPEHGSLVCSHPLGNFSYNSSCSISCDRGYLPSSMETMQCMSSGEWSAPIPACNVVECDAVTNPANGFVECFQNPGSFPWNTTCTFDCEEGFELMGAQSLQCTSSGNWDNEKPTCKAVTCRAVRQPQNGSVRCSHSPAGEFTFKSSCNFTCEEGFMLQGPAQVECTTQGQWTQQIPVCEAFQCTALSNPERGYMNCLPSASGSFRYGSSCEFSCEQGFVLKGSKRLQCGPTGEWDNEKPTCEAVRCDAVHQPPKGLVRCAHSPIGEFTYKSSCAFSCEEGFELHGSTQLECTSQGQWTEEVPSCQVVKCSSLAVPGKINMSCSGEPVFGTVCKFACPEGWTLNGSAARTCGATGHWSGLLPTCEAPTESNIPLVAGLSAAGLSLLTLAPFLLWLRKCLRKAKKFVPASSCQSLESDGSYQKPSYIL
Retinoic acid receptor RXR-alpha (Homo sapiens), sequence (P19793 whole entry, looked up, the tested form may be a part): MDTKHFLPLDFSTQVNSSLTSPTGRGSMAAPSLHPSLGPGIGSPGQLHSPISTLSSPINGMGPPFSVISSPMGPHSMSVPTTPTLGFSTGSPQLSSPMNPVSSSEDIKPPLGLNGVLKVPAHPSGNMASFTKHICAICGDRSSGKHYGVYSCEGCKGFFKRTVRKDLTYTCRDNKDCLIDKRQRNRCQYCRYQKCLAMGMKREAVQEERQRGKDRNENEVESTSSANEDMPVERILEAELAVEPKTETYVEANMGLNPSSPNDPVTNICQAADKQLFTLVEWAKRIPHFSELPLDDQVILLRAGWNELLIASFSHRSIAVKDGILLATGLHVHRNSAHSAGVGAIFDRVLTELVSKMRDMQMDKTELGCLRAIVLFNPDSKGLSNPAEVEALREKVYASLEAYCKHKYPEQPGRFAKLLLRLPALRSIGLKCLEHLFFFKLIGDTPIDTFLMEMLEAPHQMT

CCCCCCCCCCOC(C)=O
inactive: [1] | [2] | [3] | [4] | [5]

CCC(Cc1ccccc1)(C(=O)c1ccc(N2CCOCC2)cc1)N(C)C (configuration not stated)
inactive: [1] | [2] | [4] | [5]

CCCCC(CC)COC(=O)c1ccccc1O (configuration not stated)
inactive: [1] | [2] | [3] | [7] | [12] | [5] | [14] | [18] | [20]
active: [6] 10 µM | [8] 15.9 µM | [9] 16.2 µM | [10] 18.1 µM | [11] 10 µM | [13] 15.7 µM | [15] 19.9 µM | [16] 16.2 µM | [17] 18.2 µM | [19] 18.8 µM

CC=C1CC2C=CC1C2 (configuration not stated)
inactive: [1] | [2] | [4] | [5]

CC=CCO
inactive: [1] | [2] | [3] | [4] | [5]

C1=CCCC1
inactive: [1] | [2] | [3] | [4] | [5]

COc1ccc([C@@H]2CC(=O)c3c(O)cc(O[C@@H]4O[C@H](CO[C@@H]5O[C@@H](C)[C@H](O)[C@@H](O)[C@H]5O)[C@@H](O)[C@H](O)[C@H]4O)cc3O2)cc1OC
inactive: [1] | [2] | [3] | [4] | [5]

COCC(C)N (configuration not stated)
inactive: [1] | [2] | [4] | [5]

CC1=NN(c2cc(S(=O)(=O)O)ccc2Cl)C(=O)C1N=Nc1ccccc1 (configuration not stated)
inactive: [1] | [2] | [4]

COc1ccc2nc(N)sc2c1
not listed: [3] | [4] | [5]
inactive: all other assays above

CCCCCCCCO[C@@H]1O[C@H](CO)[C@@H](O)[C@H](O)[C@H]1O
inactive: [1] | [2] | [4] | [5]

C=CC(=O)OCC(Br)CBr (configuration not stated)
active: [1] 176 µM | [6] 20 µM | [7] 20 µM | [8] 31.8 µM | [9] 26.6 µM | [10] 5.44 µM | [11] 20 µM | [12] 33 µM | [13] 32.5 µM | [15] 16.6 µM | [16] 20 µM | [17] 31.6 µM | [18] 32.4 µM | [19] 37 µM | [20] 14.4 µM
inactive: [2] | [4] | [14]

COc1c2ccoc2cc2oc(=O)ccc12
inactive: [1] | [2] | [3] | [4] | [5]

CCOc1nc(F)cc2nc(S(=O)(=O)Nc3c(Cl)cccc3C(=O)OC)nn12
inactive: all assays above

CC(=O)NS(=O)(=O)c1ccc(N)cc1
inactive: [1] | [2] | [3] | [5]

CN(C)c1ccc(C(=N)c2ccc(N(C)C)cc2)cc1
inactive: [1] | [2] | [3] | [4]
active: [5] 156 µM

O=C1CCCC1
inactive: [1] | [2] | [3] | [4] | [5]

Cc1ccc(N)c([N+](=O)[O-])c1
inactive: [1] | [2] | [3] | [5]

CCCOC(=O)CCCCC(=O)OCCC
inactive: [1] | [2] | [3] | [5]

O=Nc1ccc(O)cc1
not listed: [5]
inactive: all other assays above

c1ccc2c(c1)ccc1cc3c(ccc4ccccc43)cc12
active: [14] 0.015 µM | [15] 35.7 µM | [18] 0.267 µM
inactive: [1] | [2] | [3] | [4] | [6] | [7] | [8] | [9] | [10] | [11] | [12] | [13] | [15] | [16] | [17] | [18] | [19] | [20]

CC(C)(C)C(=O)C=Cc1ccc(Cl)cc1
active: [1] 24.4 µM | [3] 24.4 µM
inactive: [2] | [4] | [5]

CCCCC/C=C\C/C=C\CCCCCCCC(=O)OC
active: [6] 29.6 µM | [7] 20 µM | [8] 34.4 µM | [10] 28.7 µM | [12] 31.4 µM | [15] 37.5 µM | [16] 20 µM | [17] 20 µM | [20] 18.8 µM
inactive: [1] | [2] | [9] | [11] | [13] | [14] | [18] | [19]
